The list is not random: actives were taken first. Their share in the collection is about 19%.
TDP1 block = inhibitors of human tyrosyl-DNA phosphodiesterase TDP1; recombinant TDP1, AlphaScreen DNA substrate cleavage; Potency, µM (top dose mostly 130 µM), inactives show at the top dose activity change, negative = inhibition, hits mostly inhibitors; Q9NUW8; AID 485290; 0.28% of 350,000 active; further: potency means the concentration at half of the fitted maximal effect; nearly all actives have a fitted effect of over 40% in size
Target sequence (Q9NUW8 whole entry, looked up): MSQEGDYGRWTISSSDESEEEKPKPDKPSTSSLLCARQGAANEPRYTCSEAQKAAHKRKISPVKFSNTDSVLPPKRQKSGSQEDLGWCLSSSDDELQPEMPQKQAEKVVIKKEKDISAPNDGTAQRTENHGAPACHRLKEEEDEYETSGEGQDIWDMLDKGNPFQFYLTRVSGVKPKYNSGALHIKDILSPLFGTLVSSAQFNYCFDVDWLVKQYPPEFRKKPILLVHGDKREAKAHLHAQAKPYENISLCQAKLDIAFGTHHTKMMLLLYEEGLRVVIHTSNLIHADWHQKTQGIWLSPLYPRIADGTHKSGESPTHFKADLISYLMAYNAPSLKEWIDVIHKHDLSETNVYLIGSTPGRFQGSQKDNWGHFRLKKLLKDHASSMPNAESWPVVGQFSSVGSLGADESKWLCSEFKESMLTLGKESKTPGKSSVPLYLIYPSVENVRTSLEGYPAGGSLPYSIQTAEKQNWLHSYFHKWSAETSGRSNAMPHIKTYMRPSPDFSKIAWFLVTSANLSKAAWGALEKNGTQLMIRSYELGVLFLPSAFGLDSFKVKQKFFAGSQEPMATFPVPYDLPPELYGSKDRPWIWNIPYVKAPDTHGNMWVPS
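Compounds were preincubated with Tdp1 (1 nM final) for 15 min at room temperature before substrate (15 nM final) started a 5 min reaction; beads (10 ug/ml final) were then added for 10 min before AlphaScreen detection.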
Giardia killer = Giardia lamblia killing. AID 540267. Giardia lamblia trophozoite viability. activity change, % at 7.66 µM, hits read low. 0.15% of 340,000 active; in the data active means activity change below about -80%; inconclusive means between about -30% and that limit;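 further: parasites exposed to compound for two days anaerobically before the ATP read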
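Giardia lamblia trophozoites (100 cells/well) were incubated with compounds for 48 h at 37 deg C under anaerobic conditions. Viability was read as ATP content by one-step luminescence after 15-30 min at room temperature.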
IL1B secr inh = inhibitors of inflammasome signaling (IL-1 beta secretion) | activity change, % at 57.5 µM | THP-1 LPS/ATP IL-1B secretion, AlphaLISA, 16 h; stronger effect = lower value | AID 743279 | 4.7% of 360,000 active; in the data active means activity change below about -50%; inconclusive means mostly about -30% to -49%
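Secreted IL-1B measured by AlphaLISA bead assay after 16 h compound exposure of THP-1 cells; compounds (final up to 57.5 uM) added 1 h before LPS (250 ng/mL) and ATP (1.25 mM) stimulation; lower signal means less secretion.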
TDP1 cell CPT = growth inhibition of DT40 Tdp1-/-;hTDP1 cells with camptothecin (screen for TDP1 inhibitors); chicken DT40 Tdp1-/-;hTDP1 cells + 20 nM CPT, ATP luminescence, 48 h; Potency, µM (highest dose often 46.2 µM), inactives show at the top dose activity change, negative = growth inhibition, actives largely listed as inhibitors; 12% of 420,000 active; AID 686979; further: potency means the concentration at half of the fitted maximal effect; nearly all actives have a fitted effect of over 55% in size
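Cell growth measured by CellTiter-Glo luminescence after a minimum 48 h, 37 C compound exposure with 20 nM CPT in Tdp1-knockout DT40 cells stably expressing hTDP1, seeded 400/well; qHTS titration format.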
ELG1 repair inh = inhibitors of ELG1-dependent DNA repair in HEK293T cells | 2.3% of 330,000 active | HEK293T ELG1-luciferase reporter, luminescence, 16 h; DNA damage induced by 5-fluorouridine | Potency, µM (top dose mostly 46.1 µM), for inactives: top-dose activity change, negative = inhibition, most hits filed as inhibitors; further: potency means the concentration at half of the fitted maximal effect; nearly all actives have a fitted effect of over 55% in size
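In this reporter screen, reduction of luminescence relative to DMSO vehicle indicated activity. Compounds and 5-fluorouridine were added together to 2,000 cells per well, incubated for 16 hr at 37 °C, then developed with ONE-Glo.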
DT40 TDP1 no CPT = qHTS for Inhibitors of human tyrosyl-DNA phosphodiesterase 1 (TDP1): qHTS in cells in absence of CPT; 15% of 420,000 active; Potency, µM (titrated, usually from 46.2 µM), for inactives: at the top dose activity change, negative = growth inhibition, hits mostly inhibitors; DT40 Tdp1-/- hTDP1 cells, no CPT, ATP luminescence, 48 h; AID 686978, 2013; further: potency means the concentration at half of the fitted maximal effect; nearly all actives have a fitted effect of over 55% in size
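Growth of hTDP1-complemented DT40 Tdp1-knockout cells is measured by ATP luminescence after at least 48 hr compound exposure at 37 °C, with DMSO substituting for the 20 nM CPT used in the parallel screen.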
Starred values were filed as active, the others as inactive; ? = inconclusive; . = no result shown; [ ] = dose if it differs, or a comment. Unless noted, the call rests on the fitted dose curve; in most records, active means well fitted curve in the direction sought with a large enough effect; inconclusive means small, poorly fitted or top-dose-only effect, or another doubt; inactive means no such curve, though single readings can be large; an effect the other way counts as inactive or inconclusive. On the % scale 0 is the no-effect control and ±100 the full control effect.

SMILES	TDP1 block	Giardia killer	IL1B secr inh	TDP1 cell CPT	ELG1 repair inh	DT40 TDP1 no CPT
O=C(Cc1ccccc1)Nc1nc(-c2ccc(F)c(F)c2)cs1	.	0	-14	1.8µM*	-5%	?
Cc1cc(Nc2ccccc2O)c2ccccc2n1	8%	19	-63*	?	-2%	?
CN(C)S(=O)(=O)c1ccc(C(=O)NCCSc2c(-c3ccc(Cl)cc3)[nH]c3ccccc23)cc1	9%	.	.	4.1µM*	.	5.2µM*
CN(C)c1ccc(-c2nn3c(-c4ccc(Cl)cc4Cl)nnc3s2)cc1	3%	.	.	.	-1%	.
Cc1ccc(OCC(=O)Nc2nnc(SCc3cc(=O)c4ccccc4[nH]3)s2)cc1C	5%	.	.	-28%	.	?
Cc1ccc(C)c(N2N=C(C(=O)Nc3ccccc3N3CCOCC3)CCC2=O)c1	7%	5	-10	?	15µM*	?
O=C1c2ccc(Cl)cc2S(=O)(=O)c2cccc(C(=O)N3CCN(c4ccc(Cl)cn4)CC3)c21	4%	-13	-93*	13µM*	?	16µM*
Cc1ccc(Nc2c(-c3ccccn3)nc3cc(C)ccn23)cc1	11%	-23	-100*	4.6µM*	?	2.9µM*
COc1ccccc1/C=C/C=N/n1c(-c2ccc(C)cc2)n[nH]c1=S	-8%	9	33	?	9%	?
O=C(c1cc(C2CC2)nn1-c1ccccc1)N1CCN(Cc2ccc(Cl)cc2)CC1	2%	-17	-17	18µM*	?	12µM*
O=C(c1ccccc1F)N1CCN(c2ccc([N+](=O)[O-])c(NCc3cccnc3)c2)CC1	7%	19	.	?	?	?
N#Cc1cc(C(=O)c2cc(F)ccc2O)cn(Cc2ccccc2)c1=O	-3%	-8	-7	-1%	-2%	?
Cc1nc(Sc2ccc(Br)cc2)c(C#N)c(C)c1[N+](=O)[O-]	8%	11	-105*	21µM*	-5%	9.2µM*
COc1ccc(C(=O)Nc2nc(-c3ccc([N+](=O)[O-])cc3)c(-c3ccccc3)s2)cc1	.	10	?	8.2µM*	.	7.3µM*
O=C(CN1C(=O)C(=O)N(Cc2ccco2)C1=O)c1c[nH]c2ccccc12	6%	7	31	-30%	-2%	16%
Cc1cccc(NC(=O)N2CCN(C(=O)c3nsc4ccccc34)CC2)c1C	8%	.	.	-3%	.	?
COc1cc(-c2noc(-c3ccc(N4CCOCC4)c([N+](=O)[O-])c3)n2)cc(OC)c1OC	6%	.	.	?	.	5.2µM*
CC(C)OC(=O)Cc1nc2sc(-c3ccccc3)cc2c(=O)[nH]1	.	22	-19	?	?	?
CCOC(=O)c1c(N)sc(-c2ccccc2)c1C	5%	8	?	?	?	?
CCCCC[C@H](O)/C=C\[C@@H]1[C@H](O)CC(=O)[C@@H]1CCCCCCC(=O)O	5%[56.1 µM]	.	.	.	.	.
O=C(Oc1c(CN2CCOCC2)cc(Cl)c2cccnc12)c1ccccc1Br	8%	-19	105	4.6µM*	8.2µM*	4.6µM*
Cc1sc(N)nc1C12CC3CC(CC(C3)C1)C2	3%	5	-52*	6%	8%	?
CCn1nc(C)c(C2C(C#N)=C(N)Oc3n[nH]c(C)c32)c1C (stereo unspecified)	5%	-2	-5	3%	-4%	-23%
CCCCCC(=O)N(O)C1CC(=O)N(c2ccccc2)C1=O (stereo unspecified)	10%	-23	-26	3.3µM*	?	4.6µM*
CSc1ccc(CN2C(=O)C(F)(F)Oc3c(C(C)=O)cccc32)cc1	.	.	-7	18µM*	.	16µM*
SMILES	TDP1 block	Giardia killer	IL1B secr inh	TDP1 cell CPT	ELG1 repair inh	DT40 TDP1 no CPT
O=C(CONS(=O)(=O)c1ccc(Cl)cc1)NCCNc1ncc(C(F)(F)F)cc1Cl	6%	-9	-55*	2%	?	?
COc1ccc(-n2c(SCC(=O)Nc3ccc(C(N)=O)cc3)nc3ccccc3c2=O)cc1OC	.	-8	?	-12%	?	-25%
CS(=O)(=O)N1CCC2(CCCN(c3cccc(-c4ccccc4)c3)C2)CC1	.	.	.	5%	.	-1%
Cc1ccc2cc3cc(C(=O)N4CCCCC4C)oc3nc2c1 (stereo unspecified)	-4%	-11	-77*	?	?	?
COc1ccc(NC(=O)NCCCN2CCN(c3ccccc3F)CC2)cc1	.	5	-8	-1%	1%	12%
Cn1cc(/C=N/n2cnc3sc4c(c3c2=O)CCCC4)c2ccccc21	4%	10	13	13µM*	-9%	10µM*
CCn1c(=O)c2sccc2n2c(CCCC(=O)N3CCN(c4ccc(OC)cc4)CC3)nnc12	5%	.	.	?	.	?
O=C(Nc1ccc(F)cc1)Nc1ccc2c(c1)OCO2	10%	17	-21	9.2µM*	0%	?
CC(=O)c1ccc(NC(=O)CCc2c(C)nc3c(c2C)c(=O)n(C)c(=O)n3C)cc1	3%	.	.	-10%	.	?
CCC(C)NCC(O)(c1ccc(Cl)cc1)c1ccc(Cl)cc1 (stereo unspecified)	3%	12	?	23µM*	-13%	23µM*
CSc1ccc(CCNC(=O)c2ccc3c(Cl)c4c(nc3c2)CCCC4)cc1	3%	.	.	?	.	23µM*
Cc1ccc(S(=O)(=O)Nc2cc3c(cc2N2CCOCC2)n(C)c(=O)n3C)c(C)c1	-2%	.	.	?	.	?
CC1(C)NC(=O)N(CCC(=O)Nc2ccc(C(C)(C)C)cc2)C1=O	.	.	25	9%	.	-38%
CC1(C(=O)Nc2cccc(C(F)(F)F)c2)Cc2c(-c3ccc4c(c3)OCO4)ccnc2O1 (stereo unspecified)	.	.	35	?	.	18µM*
CCOC(=O)c1c(NC(C)=O)c2c3c(sc2n1Cc1nc(-c2ccccc2Cl)oc1C)CCCC3	-2%	.	.	?	.	?
Cc1nnc(NC(=O)CCS(=O)(=O)Cc2ccccc2)s1	12%	-17	-1	10µM*	-6%	?
O=C1Nc2ccc(Br)cc2C1(O)c1ccc(F)cc1 (stereo unspecified)	.	30	26	-21%	0%	?
CC(C)C(NS(=O)(=O)c1ccc2c(c1)Cc1cc(S(=O)(=O)NC(C(=O)O)C(C)C)ccc1-2)C(=O)O (stereo unspecified)	3%	-23	31	6%	0%	0%
Cc1ccccc1C(=O)N1CC(=O)Nc2ccc(Cl)cc2C1c1ccccc1 (stereo unspecified)	3%	.	.	?	.	?

Screens deposited in PubChem BioAssay by National Center for Advancing Translational Sciences (NCATS).
